Assay outcomes deposited in PubChem by National Center for Advancing Translational Sciences (NCATS).
Rows were chosen to be rich in hits. Some 21% of all compounds tested hit in one or more screens of this group.
Shiga toxin inh – Shiga toxin inhibition; Vero cells, Shiga toxin protein synthesis inhibition reporter; inhibition, % at 38.7 µM; 290,000 tested, 9.2% active; AID 2315; in the data active = inhibition mostly above about 28%, no sharp cut-off; inactive = mostly below about 43%; note: 0% is about no effect
CHX counter – counter-screen for Shiga toxin inhibitors: cycloheximide protein synthesis inhibition. max response, %. AID 2314. 300,000 tested, 12% active. cell reporter, cycloheximide protein synthesis inhibition counterscreen; in the data active = max response mostly above about 13%, no sharp cut-off; inactive = mostly below about 14%; note: read at 38.3 µM for the half of the compounds with a filed dose; 0% is about no effect
HCV inh – HCV inhibition; Huh7.5.1 HCVcc-Cre infection, luciferase reporter, 44 h; 340,000 tested, 3.4% active; Potency, µM (series often up to 41.8 µM), for inactives: top-dose activity change, negative = inhibition, actives largely listed as inhibitors; note: potency is the fitted concentration of half-maximal effect; % is set by controls: 0 for no effect and ±100 for the full control effect
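Luciferase read-out (15 sec integration) after a 15 min room-temperature substrate step quantifies HCVcc-Cre infection. Cells, 1,000 per well, had compound added 4 h post-plating, then virus at ~0.5 moi, and were cultured 44 h.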
AMA1 RON2 block – disrupts binding of P. falciparum AMA1 to RON2. AlphaScreen AMA1-biotinylated RON2 peptide binding. Potency, µM (series often up to 58.2 µM), inactives show at the highest dose activity change, negative = inhibition, usual class: inhibitors. 360,000 tested, 0.2% active. AID 720542;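 note: potency is the fitted concentration of half-maximal effect; 0% = vehicle wells and -100% = peptide control; nearly all actives have a fitted effect of over 45% in size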
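AMA1 (3D7) with his tag at 25 nM final met compounds first, then biotinylated RON2 peptide at 25 nM; detection used donor plus acceptor beads, 10 µg/mL apiece, read by AlphaScreen after 30 min at room temperature.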
Pf growth 48h – P. falciparum growth inhibition at 48 hours (one generation); P. falciparum luciferase growth in erythrocytes, 48 h; Potency, µM (doses to about 28.7 µM), for the others: at the top dose activity change, negative = inhibition, actives largely listed as inhibitors; 310,000 tested, 5.9% active; AID 504832; note: potency is the fitted concentration of half-maximal effect; % is set by controls: 0 for no effect and ±100 for the full control effect
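Firefly luciferase activity from engineered P. falciparum reports growth; inhibitors lower the luminescent signal. Cultures contained 2% hematocrit erythrocytes at 0.1% final parasitemia.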
Pf growth 96h – inhibits malaria parasite growth, 96 h; P. falciparum luciferase reporter growth, 96 h; Potency, µM (series often up to 28.7 µM), without a hit: top-dose activity change, negative = inhibition, hits mostly inhibitors; 320,000 tested, 6.9% active; AID 504834; note: potency is the fitted concentration of half-maximal effect; % is set by controls: 0 for no effect and ±100 for the full control effect
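Plates of compound plus infected erythrocytes (2% hematocrit, 0.05% parasitemia final) incubate 96 hours, 37 C, 5% CO2. Detection reagent added; reduced luminescence from the parasites' luciferase reporter flags inhibition.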
* = called active by the depositor; [ ] = remark or other dose. Unless noted, calls come from the whole dose curve; as a rule, active = well fitted curve in the direction sought with a large enough effect; inconclusive = small, poorly fitted or top-dose-only effect, or another doubt; inactive = no such curve, though single readings can be large; an effect the other way counts as inactive or inconclusive.

COC(=O)c1[nH]c2ccc(C)cc2c1NC(=O)Nc1ccc(OC)cc1 was read as Shiga toxin inh 40, CHX counter 19*, HCV inh inconclusive, AMA1 RON2 block 4%, Pf growth 48h 43% and Pf growth 96h 47%.
C=C1SC(=Nc2c(C)cc(C)cc2C)N(C(=O)c2sc3ccccc3c2Cl)C12CCCCC2 was read as Shiga toxin inh -3, CHX counter -3, HCV inh -9%, AMA1 RON2 block -7%, Pf growth 48h inconclusive and Pf growth 96h 1.7µM*.
For Cc1nc(N2CCN(Cc3ccc(Cl)cc3)CC2)c2oc3ccccc3c2n1 the results were Shiga toxin inh 21, CHX counter -2, HCV inh 8.9µM*, AMA1 RON2 block 0%, Pf growth 48h inconclusive and Pf growth 96h inconclusive.
Screening CN(C)C(=O)CSc1nc2ccc(N3C(=O)c4ccccc4C3=O)cc2s1 returned Shiga toxin inh -2, CHX counter 1, HCV inh -17%, AMA1 RON2 block 5%, Pf growth 48h 34% and Pf growth 96h 4%.
CCn1c(=O)c2cc(C(=O)NCCCOC)sc2c2ccccc21 was read as Shiga toxin inh 8, CHX counter 9, HCV inh inconclusive, AMA1 RON2 block 4%, Pf growth 48h inconclusive and Pf growth 96h 5%.
`Cc1nn(-c2ccccc2)c(C)c1C(=O)OC(C)C(=O)NC1CCCCC1` (centres undefined) gave HCV inh 13µM* and AMA1 RON2 block 0%.
`O=C(OC(c1ccccc1)c1nccc2ccccc12)c1ccccc1` (centres undefined) gave HCV inh inconclusive and AMA1 RON2 block -18%.
`Cc1cccc(Nc2nc(N)c([N+](=O)[O-])c(N3CCCC(C)C3)n2)c1` (centres undefined) gave Shiga toxin inh -12, CHX counter -4, HCV inh inconclusive, AMA1 RON2 block inconclusive, Pf growth 48h 12µM* and Pf growth 96h inconclusive.
For O=C(Nc1ccccc1N1CCOCC1)c1ccc(N2CCCC2=O)cc1 the results were HCV inh inconclusive, AMA1 RON2 block -11%, Pf growth 48h inconclusive and Pf growth 96h inconclusive.
`Cc1ccc(Cc2c(-c3ccccc3)nc3cc(C)c(Br)c(C)n23)cc1` gave AMA1 RON2 block -7%.
Screening COc1ccc(S(=O)(=O)N2CCOCC2)cc1NC(=O)CN(C)CC(=O)Nc1cccc(F)c1 returned HCV inh -21% and AMA1 RON2 block 57%.
Screening O=S(=O)(Nc1cccc(Cl)c1)c1ccc(-n2cccn2)cc1 returned Shiga toxin inh 9, CHX counter -5, HCV inh 6%, AMA1 RON2 block 3%, Pf growth 48h 3% and Pf growth 96h inconclusive.
CCOc1ccccc1OCCn1ncc2ccc(OC)c(OC)c2c1=O was read as Shiga toxin inh 27, CHX counter 18*, HCV inh 4%, AMA1 RON2 block -7%, Pf growth 48h -11% and Pf growth 96h inconclusive.
`CN(C(=O)c1cccc(Br)c1)C1CCS(=O)(=O)C1` (centres undefined) gave HCV inh 15%, AMA1 RON2 block -5%, Pf growth 48h 11% and Pf growth 96h 11%.
Screening O=C1N(Cc2ccccc2)CC2(Br)COCOC12O (centres undefined) returned HCV inh 11% and AMA1 RON2 block -4%.
For CC(=O)N1CCN(S(=O)(=O)c2cccc(C(=O)NNC(=O)COc3ccc(Cl)cc3C)c2)CC1 the results were HCV inh 2%, AMA1 RON2 block 130%, Pf growth 48h inconclusive and Pf growth 96h 6%.
For C=CCn1c(SCC(=O)NCC2CCCO2)nc2sc(CC)cc2c1=O (centres undefined) the results were HCV inh inconclusive and AMA1 RON2 block 6%.
`O=C(NNc1nc(-c2ccc(Cl)cc2)cs1)c1ccco1` gave Shiga toxin inh 41*, CHX counter 39*, HCV inh -23%, AMA1 RON2 block 54%, Pf growth 48h 12µM* and Pf growth 96h inconclusive.
CCCCC1SC(N)=NC1=O (centres undefined) was read as HCV inh 8% and AMA1 RON2 block 10%.
For COc1cc(O)cc2c1C(=O)O[C@@H](C)CCCC(=O)CCCCC2 the results were Shiga toxin inh -14, CHX counter 7, HCV inh 7%, AMA1 RON2 block 0% and Pf growth 96h -4%.
Screening c1ccc2c(-c3nc4ncccc4o3)cccc2c1 returned Shiga toxin inh 34, CHX counter 20*, HCV inh -39%, AMA1 RON2 block 22%, Pf growth 48h 42% and Pf growth 96h 39%.
CCOc1cccc(C(=O)Nc2cccc(NC(=O)c3ccco3)c2)c1 was read as Shiga toxin inh 25, CHX counter 25*, HCV inh inconclusive, AMA1 RON2 block -16%, Pf growth 48h -8% and Pf growth 96h 23%.
For COC(=O)CCN(Cc1ccco1)S(=O)(=O)c1ccc(F)cc1Br the results were Shiga toxin inh 22 and CHX counter 8.
For CCCNC(=O)C1(C)CCCN(Cc2cccs2)C1 (centres undefined) the results were AMA1 RON2 block 11%.
For CC1Cc2nc(SCC(=O)Nc3ccc4c(c3)OCCO4)n(C)c(=O)c2S1 (centres undefined) the results were Shiga toxin inh 18, CHX counter 9.0*, HCV inh -11%, AMA1 RON2 block -2%, Pf growth 48h inconclusive and Pf growth 96h inconclusive.
c1ccc2c(c1)CC(N1CCN(c3cccc4c3OCCO4)CC1)C2 was read as Shiga toxin inh 3 and CHX counter 6.
COc1ccc2[nH]c3c(c2c1)CCN1C(=O)N([C@@H](C)C(=O)NCc2ccc(C)cc2)C(=O)[C@]31C was read as Shiga toxin inh -8, CHX counter -2, HCV inh inconclusive, AMA1 RON2 block -19%, Pf growth 48h inconclusive and Pf growth 96h inconclusive.
CC1CCN(S(=O)(=O)c2ccc(C(=O)NCc3ccco3)cc2)CC1 was read as Shiga toxin inh -6, CHX counter -1, HCV inh 0%, AMA1 RON2 block -2%, Pf growth 48h 2.1µM* and Pf growth 96h 0%.
Cc1ccc(NC(=O)COc2ccc(/C(N)=N/O)cc2)cc1C was read as Shiga toxin inh 84*, CHX counter 5, HCV inh -7%, AMA1 RON2 block -8%, Pf growth 48h -2% and Pf growth 96h 7%.
